Screening data (PubChem)
Shown are actives, neighbours in structure and some others; about 2.8% of the full set was active somewhere.
PAFAH1B2 inh = inhibitors of human PAFAH1B2; P68402; recombinant PAFAH1B2, FP-rhodamine activity probe, fluorescence polarization; inhibition, % at 3.39 µM; 340,000 compounds, 1.2% hits; AID 492953;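 active = inhibition above the mean of all tested compounds plus 3 SD, cut at about 24% in these data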;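 also: 0% = enzyme with DMSO and 100% = wells lacking PAFAH1B2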
Fam108B counter = blocks mouse Fam108B hydrolase in RBBP9 counter-screen. 300,000 compounds, 0.33% hits. recombinant Fam108B, FP-Rh probe fluorescence polarization. inhibition, % at 9.51 µM. AID 1947;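 active = inhibition above the screen mean inhibition plus 3 SD, computed separately per campaign, cut at about 18% in these data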;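 also: inhibitors lower polarization as less probe binds the enzyme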
PAFAH2 inh = inhibitors of human PAFAH2 | 340,000 compounds, 0.99% hits | AID 492956 | inhibition, % at 3.39 µM | Q99487 | recombinant PAFAH2, FP-rhodamine activity probe, fluorescence polarization;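 active = inhibition above the mean over all tested compounds plus 3 SD, cut at about 30% in these data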;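 also: inhibitors block probe labeling of enzyme so polarization drops; 0% = enzyme with DMSO and 100% = wells lacking PAFAH2 protein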
PAFAH1B3 inh = inhibitors of human PAFAH1B3. Q15102. recombinant PAFAH1B3, FP-rhodamine probe, fluorescence polarization. inhibition, % at 3.39 µM. 340,000 compounds, 0.28% hits;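 active = inhibition above the screen-wide average of all tested compounds plus 3 SD, cut at about 25% in these data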;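 also: 0% = enzyme with DMSO only and 100% = wells lacking PAFAH1B3 protein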
PME-1 inh = blocks human protein phosphatase methylesterase 1; recombinant PME-1, FP-Rh probe fluorescence polarization; inhibition, % at 5.9 µM; 320,000 compounds, 0.53% hits; Q9Y570;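 active = inhibition above the campaign mean of all compounds plus 3 SD, cut at about 26% in these data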;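 also: competitive labeling of PME-1 active site by serine hydrolase directed probe; 0% = PME-1 with DMSO and 100% = wells lacking PME-1 enzyme; inhibitors block probe labeling so polarization falls and inhibition rises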
Target sequence (Q9Y570 whole entry, looked up): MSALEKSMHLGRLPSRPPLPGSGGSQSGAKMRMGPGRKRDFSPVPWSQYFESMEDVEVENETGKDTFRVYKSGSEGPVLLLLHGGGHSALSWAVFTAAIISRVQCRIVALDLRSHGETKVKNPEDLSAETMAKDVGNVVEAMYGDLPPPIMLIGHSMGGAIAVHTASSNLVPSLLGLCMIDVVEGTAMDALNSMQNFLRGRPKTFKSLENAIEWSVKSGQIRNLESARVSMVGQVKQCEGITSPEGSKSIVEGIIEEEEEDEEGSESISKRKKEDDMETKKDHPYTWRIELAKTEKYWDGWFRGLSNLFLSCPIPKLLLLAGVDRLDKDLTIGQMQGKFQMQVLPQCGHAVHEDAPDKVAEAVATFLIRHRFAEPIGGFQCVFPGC
pPAFAH inh = pPAFAH (human) enzyme inhibition; inhibition, % at 3.39 µM; recombinant pPAFAH, FP-rhodamine probe fluorescence polarization; 330,000 compounds, 1.5% hits; Q13093; AID 463082;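 active = inhibition above the mean inhibition across the screen plus 3 SD, cut at about 25% in these data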;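 also: inhibitors block binding of the rhodamine activity-based probe so polarization drops; 0% = enzyme with DMSO and 100% = wells lacking pPAFAH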
Fam108b confirm = Fam108b (mouse) hydrolase inhibition, confirmation assay | inhibition, % at 9.51 µM | shares compounds with Fam108B counter | AID 1978 | 930 compounds, 44% hits | recombinant Fam108b, FP-Rh probe fluorescence polarization;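 active = inhibition above a limit from the primary screen, the mean over all compounds plus 3 SD, cut at about 19% in these data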;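 also: 0% = median of active Fam108b wells and 100% = catalytically dead S170A mutant; inhibitors free the probe so polarization falls as inhibition rises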
Fam108b inh = mouse ABHD17B inhibition. recombinant Fam108b, gel-based ABPP, fluorophosphonate probe. shares compounds with Fam108B counter. 260 compounds, 44% hits. inhibition, % at 20 µM. AID 588649; in the data active = inhibition above about 40%
* = called active by the depositor; . = no result given.

SMILES	PAFAH1B2 inh	Fam108B counter	PAFAH2 inh	PAFAH1B3 inh	PME-1 inh	pPAFAH inh	Fam108b confirm	others
CN(Cc1ccco1)C(=O)C1CCCN(c2ncnc3c2nc2n3CCCCC2)C1 (centres undefined)	4	1	1	2	2	4	.
Cc1ccc(C)c(NC(=O)c2ccccc2NC(=O)C2CCCO2)c1 (centres undefined)	2	0	-16	5	-6	3	.
CCC(=O)N1CCc2cc(S(=O)(=O)CCC(=O)N3CCN(c4ccc(F)cc4)CC3)ccc21	4	-2	4	7	1	2	.
Cc1cc2occ(CC(=O)N(C)CC(=O)Nc3cccc(F)c3)c2cc1C	-2	-3	1	5	8	5	.
CC1=NOC(=O)/C1=C/c1ccc(-c2ccc(Cl)cc2)o1	10	19*	32*	11	-1	12	16
CCOc1ccc(NC(=O)Cn2c(=O)n(CCCC(=O)NC3CCN(Cc4ccccc4)CC3)c(=O)c3ccccc32)cc1	4	0	-3	7	-4	3	.
c1coc(C2Nc3cccc4cccc(c34)N2)c1	.	22*	.	.	8	26*	18*
O=C1C=C(Nc2ccccc2C(=O)O)c2ccccc2C1=O	23	21*	39*	59*	4	24	36*	Fam108b inh=0
NS(=O)(=O)c1ccc(CNC(=O)CNC(=O)c2ccc(F)cc2)cc1	3	6	-2	2	2	-1	.
O=C(O)c1cc(O)c2c(c1)[C@@H]([C@H]1c3cc(C(=O)O)cc(O)c3C(=O)c3c(O[C@@H]4O[C@H](CO)[C@@H](O)[C@H](O)[C@H]4O)cccc31)c1cccc(OC3O[C@H](CO)[C@@H](O)[C@H](O)[C@H]3O)c1C2=O (some centres undefined)	78*	99*	86*	76*	74*	97*	116*
O=c1c2c3c(sc2nc2n1N=C(c1cccs1)CS2)CCCC3	-6	0	5	9	-10	-10	.
CCOC(=O)c1c(NC(=O)Nc2ccccc2)sc(C)c1C	2	22*	-3	3	21	9	6
N#CC/C(N)=N/Nc1nc2ccccc2nc1Cc1ccccc1	8	46*	6	21	33*	11	24*
O=c1oc(-c2ccccc2F)nc2scc(-c3ccccc3)c12	.	55*	.	.	-12	-1	54*	Fam108b inh=80*
COc1ccc(Nc2nc(N)c(C(=O)c3ccc(F)cc3)s2)cc1	8	50*	3	8	11	31*	-4
Cc1nc2ccccc2n2c(O)c(CC(=O)O)cc12	18	18*	26	13	22	27*	11
CC1CCN(S(=O)(=O)c2ccc(C(=O)Nc3ccccc3-c3nc4ccccc4[nH]3)cc2)CC1	8	29*	25	-4	-46	-6	71*	Fam108b inh=100*
O=C(NNc1c2ccccc2nc2ccccc12)c1ccc(O)cc1O	6	25*	-4	13	78*	20	12
O=C(NCc1ccccn1)c1ccc(OC2CCN(Cc3ccc(CO)o3)CC2)cc1	0	5	2	6	6	4	.
CN(c1ccccc1)S(=O)(=O)c1cccc2ccccc12	7	-3	8	11	-7	-8	.
Oc1ccc(C2Nc3cccc4cccc(c34)N2)c(O)c1	17	67*	-5	36*	64*	2	45*	Fam108b inh=65*
COc1ccc(OC)c(NC(=O)c2cccc(N3C(=O)C4C5C=CC(C6CC56)C4C3=O)c2)c1 (centres undefined)	0	1	6	6	-2	2	.
CCN(CC)S(=O)(=O)c1cc(NC(=O)COC(=O)c2sc3ccccc3c2Cl)ccc1C	-3	43*	7	-1	8	18	59*	Fam108b inh=90*
COc1cc([N+](=O)[O-])ccc1NC(=O)Nc1ccc2c(c1)OCCO2	-1	19*	-5	12	19	11	1
Cc1cc(C(=O)O)ccc1-n1c(C)ccc1C	.	24*	.	.	-18	50*	14
COc1cccc(N=C2NC(=O)/C(=C/c3cc([N+](=O)[O-])ccc3O)S2)c1	27*	19*	40*	39*	-7	25	15
